Measurements published in PubChem BioAssay (NCATS).
Records with an inconclusive call do not appear. A call without a number means that no potency is given here. Unmarked numbers belong to inactive results. The source made the active and inactive calls. Calls follow the shape of the dose curve; as a rule, active = well fitted curve in the direction sought with a large enough effect; inconclusive = small, poorly fitted or top-dose-only effect, or another doubt; inactive = no such curve, though single readings can be large; an effect the other way counts as inactive or inconclusive.

Legend:
[1] = target: Rap guanine nucleotide exchange factor 3 (Homo sapiens) (UniProt O95398); experiment: Confirmatory qHTS for antagonist of cAMP-regulated guanine nucleotide exchange factor 3 (EPAC1) (AID 1645880); also: nearly all actives have a fitted effect of over 55% in size; also: potency is read from the fitted curve at half-maximal effect
Rap guanine nucleotide exchange factor 3 (Homo sapiens), sequence (O95398 whole entry, looked up): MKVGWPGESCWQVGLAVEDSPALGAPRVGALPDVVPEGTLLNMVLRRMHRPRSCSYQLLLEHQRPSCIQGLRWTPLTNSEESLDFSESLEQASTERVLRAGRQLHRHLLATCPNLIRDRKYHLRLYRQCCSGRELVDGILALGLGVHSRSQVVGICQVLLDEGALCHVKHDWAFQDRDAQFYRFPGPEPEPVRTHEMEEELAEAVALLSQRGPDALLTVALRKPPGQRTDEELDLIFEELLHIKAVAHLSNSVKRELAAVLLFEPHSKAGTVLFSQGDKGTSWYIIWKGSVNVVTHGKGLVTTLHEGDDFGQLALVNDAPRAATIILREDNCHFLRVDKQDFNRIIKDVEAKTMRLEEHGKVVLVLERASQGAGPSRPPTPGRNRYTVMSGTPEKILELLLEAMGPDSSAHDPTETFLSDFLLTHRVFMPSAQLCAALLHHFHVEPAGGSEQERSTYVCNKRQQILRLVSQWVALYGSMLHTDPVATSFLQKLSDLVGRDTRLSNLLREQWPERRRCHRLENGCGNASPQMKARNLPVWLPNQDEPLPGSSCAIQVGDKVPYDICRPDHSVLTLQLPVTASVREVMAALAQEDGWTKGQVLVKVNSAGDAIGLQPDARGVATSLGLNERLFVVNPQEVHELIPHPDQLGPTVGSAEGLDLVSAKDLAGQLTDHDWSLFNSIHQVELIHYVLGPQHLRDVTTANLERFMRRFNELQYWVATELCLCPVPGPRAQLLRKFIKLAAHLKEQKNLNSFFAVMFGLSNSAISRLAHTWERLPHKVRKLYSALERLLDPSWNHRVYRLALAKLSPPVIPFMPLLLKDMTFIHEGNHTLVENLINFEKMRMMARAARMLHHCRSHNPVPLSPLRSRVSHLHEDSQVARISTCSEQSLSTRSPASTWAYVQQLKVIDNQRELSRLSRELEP
Procedure, shortened: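 Released BODIPY-GDP fluoresces less than Rap1-bound BODIPY-GDP; the signal is followed at 480/540 nm at 5-min intervals over 30 min, after 5 min at room temperature. Reactions contain 100 nM EPAC1, 250 nM RAP1B-BODIPY-GDP and 50 uM GDP; results are normalized to ATA and DMSO.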

[2] = target: Rap guanine nucleotide exchange factor 3 (Homo sapiens) (UniProt O95398); experiment: Confirmatory qHTS for agonist of cAMP-regulated guanine nucleotide exchange factor 3 (EPAC1) (AID 1645881); also: nearly all actives have a fitted effect of over 75% in size; also: potency is read from the fitted curve at half-maximal effect;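 as to activation: EPAC1 catalysed release of BODIPY-GDP from Rap1B seen as fluorescence loss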
[3] = target: Rap guanine nucleotide exchange factor 4 (Homo sapiens) (UniProt Q8WZA2); experiment: Confirmatory qHTS for agonist of cAMP-regulated guanine nucleotide exchange factor 4 (EPAC2) (AID 1645884);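 also: nucleotide exchange releases bodipy-GDP from Rap1 and this lowers its fluorescence; nearly all actives have a fitted effect of over 65% in size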; also: potency is read from the fitted curve at half-maximal effect
Rap guanine nucleotide exchange factor 4 (Homo sapiens), sequence (Q8WZA2 whole entry, looked up): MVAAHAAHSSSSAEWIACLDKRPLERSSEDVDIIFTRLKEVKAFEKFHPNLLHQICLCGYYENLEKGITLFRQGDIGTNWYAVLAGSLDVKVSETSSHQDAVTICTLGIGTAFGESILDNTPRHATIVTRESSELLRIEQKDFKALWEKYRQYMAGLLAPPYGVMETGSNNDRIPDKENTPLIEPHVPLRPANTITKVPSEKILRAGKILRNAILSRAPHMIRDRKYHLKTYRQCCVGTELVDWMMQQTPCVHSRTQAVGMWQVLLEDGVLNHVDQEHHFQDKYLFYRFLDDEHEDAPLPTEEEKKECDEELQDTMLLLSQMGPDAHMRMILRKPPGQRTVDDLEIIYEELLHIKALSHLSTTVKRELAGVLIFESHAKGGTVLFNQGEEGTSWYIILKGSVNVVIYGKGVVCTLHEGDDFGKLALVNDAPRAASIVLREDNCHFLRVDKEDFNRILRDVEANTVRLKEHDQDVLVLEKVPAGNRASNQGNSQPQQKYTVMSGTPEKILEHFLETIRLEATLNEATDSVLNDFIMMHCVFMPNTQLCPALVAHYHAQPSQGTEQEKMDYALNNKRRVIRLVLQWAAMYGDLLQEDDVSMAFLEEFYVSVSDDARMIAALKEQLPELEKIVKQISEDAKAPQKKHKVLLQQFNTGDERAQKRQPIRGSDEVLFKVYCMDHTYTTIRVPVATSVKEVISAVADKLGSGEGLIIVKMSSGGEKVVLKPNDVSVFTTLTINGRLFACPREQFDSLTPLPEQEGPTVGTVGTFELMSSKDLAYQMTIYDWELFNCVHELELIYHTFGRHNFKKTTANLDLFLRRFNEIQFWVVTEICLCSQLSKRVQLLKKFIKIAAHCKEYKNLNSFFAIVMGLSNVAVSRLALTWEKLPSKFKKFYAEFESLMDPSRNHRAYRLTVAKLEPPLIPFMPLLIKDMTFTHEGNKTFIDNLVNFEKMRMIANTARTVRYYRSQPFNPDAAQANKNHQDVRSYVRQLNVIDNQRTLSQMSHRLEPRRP

[4] = target: Rap guanine nucleotide exchange factor 4 (Homo sapiens) (UniProt Q8WZA2); experiment: Confirmatory qHTS for antagonist of cAMP-regulated guanine nucleotide exchange factor 4 (EPAC2) (AID 1645885); also: nearly all actives have a fitted effect of over 25% in size; also: potency is read from the fitted curve at half-maximal effect
[5] = target: Rap guanine nucleotide exchange factor 3 (Homo sapiens) (UniProt O95398); experiment: Counterscreen qHTS for antagonist of cAMP-regulated guanine nucleotide exchange factor 3 (EPAC1) (AID 1645888)
Procedure, shortened: (§1)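 Measured: fluorescence of BODIPY-GDP bound to Rap1B, which falls as exchange proceeds. Conditions include 50 uM competing GDP, 5 and 30 min reads, and a later cAMP challenge for antagonist detection.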

[6] = target: Rap guanine nucleotide exchange factor 3 (Homo sapiens) (UniProt O95398); experiment: Counterscreen qHTS for agonist of cAMP-regulated guanine nucleotide exchange factor 3 (EPAC1) (AID 1645889); also: nearly all actives have a fitted effect of over 40% in size; also: potency is read from the fitted curve at half-maximal effect
Procedure, shortened: as §1

Row | Compound | Potency [1] | Potency [2] | activation [3] | Potency [4] | activity change, negative = inhibition [5] | activation [6] | Potency [3] | Potency [5] | Potency [6]
1 | COC(=O)c1ccc(OC(=O)c2ccc(OC)cc2)c(OC)c1 | inactive | inactive | 7.15% [at 17.1 µM, percent relative to cAMP agonist control] | inactive | -8.27% [at 30.8 µM] | 6.57% [at 30.8 µM] |  |  | 
2 | O=CN(CCN(C=O)CN1CCCCC1)CN1CCCCC1 | inactive | inactive |  | inactive |  |  | inactive | inactive | inactive
3 | Nc1c(C(=O)c2ccccc2)sc2nsc(SCCN3CCCC3)c12 | inactive | 100 µM (active) |  | 84.9 µM (active) |  |  | 100 µM (active) | inactive | 39.8 µM (active)
4 | O=c1oc(-c2ccccc2)c(-c2ccccc2)c2ccccc12 | inactive | inactive |  | inactive |  |  | inactive | inactive | inactive
5 | CCCCC(=O)Nc1cccc(NC(=O)c2ccccc2Br)c1 | inactive | inactive |  | inactive |  |  | inactive | inactive | inactive
6 | C=CCn1c(CSCc2ccc(Cl)cc2Cl)nnc1SCC(=O)Nc1ccc(C(=O)O)cc1 | inactive | inactive | 0.968% [at 17.1 µM, percent relative to cAMP agonist control] | inactive | -5.41% [at 30.8 µM] | 4.51% [at 30.8 µM] |  |  | 
7 | COc1ccc(OC)c(/C=c2\sc3nc(-c4cccs4)nn3c2=O)c1 | inactive | 89.1 µM (active) |  | inactive |  |  | 100 µM (active) | inactive | inactive
8 | Cc1ccc(CNC(=O)C(=O)NCCC2CCCCN2S(=O)(=O)c2cccs2)cc1 (stereo not given) | inactive | inactive | -1.43% [at 17.1 µM, percent relative to cAMP agonist control] | inactive | -26.3% [at 30.8 µM] | 20.6% [at 30.8 µM] |  |  | 
9 | CCOC(=O)c1cc(C(C)(C)C)nc(SC)c1C#N | inactive | inactive |  | inactive |  |  | inactive | inactive | inactive
10 | CCN(CC)c1nc(SCC(=O)O)nc(N(CC)CC)n1 | inactive | inactive |  | 12 µM (active) |  |  | inactive | inactive | inactive
11 | NNC(=O)c1cccc(COCC(F)(F)C(F)F)c1 | inactive | inactive |  | inactive |  |  | inactive | inactive | inactive
12 | O=C(O)c1ccc(/C=N/N2CCN(Cc3cccc4ccccc34)CC2)cc1 | inactive | inactive | 4.54% [at 17.1 µM, percent relative to cAMP agonist control] | inactive | -6.71% [at 30.8 µM] | 4.41% [at 30.8 µM] |  |  | 
13 | O=C(c1ccccc1)c1nn(-c2ccccc2)c(=O)cc1-c1ccccc1 | inactive | inactive |  | inactive |  |  | inactive | inactive | inactive
14 | CC1CC(C)CN(c2nc3c(c(=O)n(C)c(=O)n3C)n2CCSc2ncccn2)C1 (stereo not given) | inactive | inactive | 0.98% [at 17.1 µM, percent relative to cAMP agonist control] | inactive | 1.05% [at 30.8 µM] | 6.66% [at 30.8 µM] |  |  | 
15 | COc1ccc(-c2c(-c3ccccc3OC)oc3ccccc23)cc1F | inactive | inactive |  | 6.75 µM (active) |  |  | inactive | inactive | inactive
16 | CC(C)c1c(Cl)c(O)c(-c2ccccc2)c(=O)n1-c1ccc(F)cc1 | 19 µM (active) | inactive |  | inactive |  |  | inactive | inactive | inactive
17 | COc1ccccc1Oc1ccnc2cc(Cl)ccc12 | inactive | inactive | 3.38% [at 17.1 µM, percent relative to cAMP agonist control] | inactive | 3.13% [at 30.8 µM] | 5.9% [at 30.8 µM] |  |  | 
18 | CCC(=O)C1=C(c2cccc([N+](=O)[O-])c2)N(C(=O)CC)n2c(nnc2-c2ccccc2)S1 | inactive | inactive |  | inactive |  |  | inactive | inactive | inactive

Row | Compound | Potency [1] | Potency [2] | activation [3] | Potency [4] | activity change, negative = inhibition [5] | activation [6] | Potency [3] | Potency [5] | Potency [6]
19 | COc1cccc(OC)c1C(=O)Nc1ccccc1Sc1ccccc1 | inactive | inactive |  | inactive |  |  | inactive | inactive | inactive
20 | CCOC(=O)c1c(CC(C)C)csc1N | inactive | inactive |  | inactive |  |  | inactive | inactive | inactive
21 | Oc1ccc(NCc2cccs2)cc1 | inactive | inactive | 14.6% [at 17.1 µM, percent relative to cAMP agonist control] | inactive | 0.945% [at 30.8 µM] | 21.5% [at 30.8 µM] |  |  | 
22 | CC(=O)NC(c1ccc(C)cc1)c1cc(Cl)c2cccnc2c1O (stereo not given) | inactive | inactive |  | inactive |  |  | inactive | inactive | inactive
23 | COc1cc(/C=C2\SC(=O)N(CC(=O)Nc3cccc(C)c3)C2=O)cc([N+](=O)[O-])c1O | 19 µM (active) | inactive |  | 47.8 µM (active) |  |  | inactive | inactive | inactive
24 | CCCCNC(=O)NC12CC3CC(CC(C3)C1)C2 | inactive | inactive |  | inactive |  |  | inactive | inactive | inactive
25 | CCc1nc2c(OCCOc3ccc(F)cc3)cccn2c1N(C)C(=O)c1ccc(OC)cc1 | inactive | inactive | 3.55% [at 17.1 µM, percent relative to cAMP agonist control] | inactive | -15.6% [at 30.8 µM] | 11.5% [at 30.8 µM] |  |  | 
26 | O=C(N[C@@H](Cc1c[nH]c2ccccc12)C(=O)O)OCC1c2ccccc2-c2ccccc21 | inactive | inactive |  | inactive |  |  | inactive | inactive | inactive
27 | CC(=O)Nc1ccc(CNc2nc3cc(-c4ccsc4)sc3c(=O)n2C)cc1 | inactive | inactive | -3.78% [at 17.1 µM, percent relative to cAMP agonist control] | inactive | 16% [at 30.8 µM] | 36.9% [at 30.8 µM] |  |  | 
28 | Cc1nc(-c2cccc(NC(=O)Cc3ccccc3)c2)cs1 | inactive | inactive | 1.14% [at 17.1 µM, percent relative to cAMP agonist control] | inactive | -17.6% [at 30.8 µM] | 2.08% [at 30.8 µM] |  |  | 
29 | O=C(Cn1cnc2scc(-c3cccc([N+](=O)[O-])c3)c2c1=O)NCc1ccco1 | 37.9 µM (active) | inactive |  | inactive |  |  | inactive | inactive | inactive
30 | Clc1c(Cl)c(Cl)c2n[nH]nc2c1Cl | 75.7 µM (active) | inactive |  | 19 µM (active) |  |  | inactive | inactive | inactive
31 | CCSc1nc2ccccc2c(OCc2ccccc2Cl)c1C(=O)OC | inactive | inactive |  | inactive |  |  | inactive | inactive | inactive
32 | CC(C)CCNC1c2ccccc2C(=O)N1Cc1ccccc1 (stereo not given) | inactive | inactive | 11.2% [at 17.1 µM, percent relative to cAMP agonist control] | inactive | -10.7% [at 30.8 µM] | 2.24% [at 30.8 µM] |  |  | 
33 | O=C(COc1ccccc1Cl)Nc1cccc(S(=O)(=O)NC2=NCCCCC2)c1 | inactive | inactive |  | inactive |  |  | inactive | inactive | inactive
34 | Cc1noc(NS(=O)(=O)c2ccc(NC(=O)CSc3nnc4c(n3)[nH]c3ccccc34)cc2)c1C | 23.9 µM (active) | inactive |  | inactive |  |  | inactive | inactive | inactive
35 | COC(=O)c1sc(-c2ccc(C(C)(C)C)cc2)cc1NC(=O)c1ccccc1C(=O)O | 50.1 µM (active) | inactive | 5.26% [at 17.1 µM, percent relative to cAMP agonist control] | inactive | -19.7% [at 30.8 µM] | 9.25% [at 30.8 µM] |  |  | 
